A short description of test [1]: qHTS drug screen for cell cycle checkpoint inhibitors in PARPi-resistant BRCA-mutant ovarian cancer cell lines. (AID 1963452). Particulars: PEO1/OlaR viability, CellTiter-Glo luminescence, 96 h; for Z-AUC: stronger effect = lower value. An outline of the steps:
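PEO1, PEO4 and PEO1/OlaR ovarian cancer cells, 600 per well, exposed 96 h at 37C to a dilution series. Viability read by CellTiter-Glo luminescence, normalized to DMSO and empty wells; activity summarized as Z-AUC.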
(qHTS replaces the single test concentration by a dilution series.)

Test [2] in a line: qHTS profiling for inhibitors of Plasmodium falciparum proliferation (AID 504749; active means well fitted inhibition curve with a large enough effect; further: nearly all actives have a fitted effect of over 60% in size). To be noted: P. falciparum in erythrocytes, SYBR Green DNA, 72 h. An excerpt:
NIH National Institute of Allergy and Infectious Diseases [NIAID] NIH Chemical Genomics Center [NCGC] MLPCN Grant: None Assay Provider: Xinzhuan Su, NIAID NCGC Assay Overview: Plasmodium falciparum is a virulent malarial parasite that kills 1-2 million people worldwide each year. Transmitted by mosquitoes, the sporozoite form of the parasite enters the blood stream to infect hepatocytes, where they become merozoites that infect red blood cells (erythrocytes). Within erythrocytes, merozoites begin a […] cycle of growth and division, after which the parasite is released to infect new red blood cells. Gametocytes, which form within erythrocytes as well, circulate in the bloodstream and are ingested by the mosquito, thereby completing the life cycle. To profile malarial isolates for differential chemical responses and to identify inhibitors of malarial growth, an assay that measures P. falciparum growth and replication within erythrocytes was employed. This assay uses a DNA binding fluorescent dye (SYBR Green) to detect parasite DNA following cell lysis. Because mature erythrocytes lack DNA, only Plasmodium-derived DNA is detected.
NCGC Assay Protocol Summary: The SYBR Green viability assay was adapted from a method described previously (Plouffe et al., 2008). For screening 3 ul culture medium was dispensed into 1536 well black clear bottom plates (Aurora Biotechnologies) using a Multidrop Combi (Thermo Fisher Scientific Inc.), 23 nL compounds in DMSO were added by a pin tool (Kalypsys), and 5 ul of erythrocytes infected with P. falciparum (0.3% parasitemia, 2.5% hematocrit final concentration) were added. The plates were incubated at 37 C in a humidified incubator in 5% CO2 for 72 h, and 2 ul lysis buffer (20 mM Tris HCl, 10 mM EDTA, 0.16% saponin, 1.6% triton X, 10X SYBR Green I supplied as 10,000X […] by Invitrogen) was added to each well. The plates were mixed for 25 sec with gentle shaking and incubated overnight at room temperature in the dark. The following morning, fluorescence intensity at 485(14) nm excitation and 535(25) nm emission wavelengths was measured on an EnVision (Perkin Elmer) plate reader. Plate reads were normalized relative to the control inhibitor (0.29 uM artemisinin) and vehicle (DMSO) wells present on each plate and then corrected by an algorithm using vehicle-only control plates at the beginning and end of the compound plate stack.

Where [3] appears, read: measured here: PEO1 parental Z-AUC.

We go through 23 compounds from PubChem BioAssay (NCATS).

Structures are written as SMILES. Records with an inconclusive call do not appear. Activity calls are given as the source filed them. Unless noted, the call rests on the fitted dose curve.
Potency means the concentration at half of the fitted maximal effect.

Consider `CCCCNc1ncc2c(-c3ccc(F)cc3)nn(CC3CCC(N)CC3)c2n1` (stereo not drawn), for which the results for the Z-AUC in test [1], in test [1] (setting [3]) and in test [1] (measured here: PEO4 Z-AUC) were -1.02 (inactive), -0.901 and -1.35, respectively.
Turning to `Cc1cc(OCc2nnc(SC3CCCC3)n2-c2cccnc2)ccc1-c1ccc(S(C)(=O)=O)cc1`, the Z-AUC in test [1] is -1.33 (inactive); in test [1] (setting [3]) it was -3; in test [1] (measured here: PEO4 Z-AUC) it was -2.2.
Taken in the same sequence, the figures for `Clc1cc2c(NC3CCCC3)nnc(-c3ccncc3)c2cc1Cl` were -0.0819 (inactive), 0.551 and 0.556.
`COc1cccc(Nc2ncnn3ccc(CN4CC[C@@H](N)[C@H](O)C4)c23)c1`: the Potency in test [1] was 2190 nM (active). The Z-AUC in test [1] (setting [3]) is -1.46; in test [1] (measured here: PEO4 Z-AUC), -1.16.
With `CCCN1CCN(c2ccc(C(=O)NC3(C(=O)NCC#N)CCCCC3)cc2)CC1`, the results for the Z-AUC in test [1], in test [1] (setting [3]) and in test [1] (measured here: PEO4 Z-AUC) were 0.959 (inactive), 0.728 and 0.558, respectively.
As to `COc1cc2c(NC3CCN(CC4CCCCC4)CC3)nc(N3CCCN(C(C)C)CC3)nc2cc1OCCCN1CCCCC1`, the Z-AUC in test [1] was 0.256 (inactive); in test [1] (setting [3]) it was 0.301; in test [1] (measured here: PEO4 Z-AUC), -0.248.
With `COCCOc1cnc2ccn([C@H](C)c3nnc4c(F)cc(-c5cnn(C)c5)cn34)c(=O)c2c1`, the values for the Z-AUC in test [1], in test [1] (setting [3]) and in test [1] (measured here: PEO4 Z-AUC) were 1.14 (inactive), 0.929 and 1.44, respectively.
For `CNCc1ccc(-c2cc(-c3nc(-c4ccc(S(=O)(=O)C(C)C)cc4)cnc3N)on2)cc1`, the Z-AUC was 0.146 (inactive) in test [1], 0.477 in test [1] (setting [3]) and 0.605 in test [1] (measured here: PEO4 Z-AUC).
For `COc1c(Nc2ncc(Cl)c(N[C@H]3[C@@H](C(N)=O)[C@@H]4C=C[C@H]3C4)n2)ccc2c1CC[C@@H](N1CCOCC1)CC2`, the Z-AUC is 0.583 (inactive) in test [1], 0.18 in test [1] (setting [3]) and 0.103 in test [1] (measured here: PEO4 Z-AUC).
With `CC(C)c1c2cc(-c3ccnc(NC4CCC(NC5CCOCC5)CC4)n3)ccc2nn1C` (stereo not drawn), the Z-AUC is -1.95 (inactive) in test [1], -2.05 in test [1] (setting [3]) and -1.88 in test [1] (measured here: PEO4 Z-AUC).
The corresponding values for `FC(F)(F)c1ccc(Nc2nc(-c3c(C(F)(F)F)nc4ccccn34)cs2)cc1` are -2.12 (inactive), -1.08 and -1.77.
With `CC[C@@](C)(Nc1ccnc(-c2c[nH]c3ncccc23)n1)C(=O)NCC(F)(F)F`, the Z-AUC in test [1] was -1.18 (inactive); in test [1] (setting [3]), -0.201; in test [1] (measured here: PEO4 Z-AUC), -0.4.
For `COc1cc(C(=O)NC2CCN(C)CC2)c(F)cc1Nc1ncc2c(n1)N(C1CCCC1)CC(F)(F)C(=O)N2C`, the Potency in test [1] is 245 nM (active). The Z-AUC in test [1] (setting [3]) was -2.61; in test [1] (measured here: PEO4 Z-AUC) it was -2.16.
Turning to `Cc1ccc(-c2ccc3ncc4c(c3n2)n(C2CCN(C(=O)[C@H](C)O)CC2)c(=O)n4C)cn1`, the Z-AUC was -1.81 (inactive) in test [1], -2.34 in test [1] (setting [3]) and -2.23 in test [1] (measured here: PEO4 Z-AUC).
Regarding `CO[C@H]1C[C@@H]2CC[C@@H](C)[C@@](O)(O2)C(=O)C(=O)N2CCCC[C@H]2C(=O)O[C@H]([C@H](C)C[C@@H]2CC[C@@H](OP(C)(C)=O)[C@H](OC)C2)CC(=O)[C@H](C)/C=C(\C)[C@@H](O)[C@@H](OC)C(=O)[C@H](C)C[C@H](C)/C=C/C=C/C=C/1C`, the Z-AUC was 0.099 (inactive) in test [1], 0.103 in test [1] (setting [3]) and -0.0432 in test [1] (measured here: PEO4 Z-AUC).
On to `CC#CC(=O)N1CCC[C@H]1c1nc(-c2ccc(C(=O)Nc3ccccn3)cc2)c2c(N)nccn12`, for which the figures for the Z-AUC in test [1], in test [1] (setting [3]) and in test [1] (measured here: PEO4 Z-AUC) were -0.264 (inactive), 0.632 and 0.342, respectively.
With `Cc1c(F)cc(C(=O)NC2CC2)cc1-c1c(F)cn2c(C(C)(C)C)nnc2c1F`, the values for the Z-AUC in test [1], in test [1] (setting [3]) and in test [1] (measured here: PEO4 Z-AUC) were 0.645 (inactive), 0.963 and 1.81, respectively.
Taken in the same sequence, the figures for `C=C1C(=O)O[C@H]2[C@H]1CC/C(C)=C/CC[C@@]1(C)O[C@@H]21` were 1.08 (inactive), 0.881 and 0.819.
The corresponding values for `Cc1cc(O)c(-c2ccc([C@@H](C)CN(C)C)cc2)c2c1[nH]c(=O)c1sccc12` are -1.8 (inactive), -2.07 and -2.02.
With `COc1ccc(N(C)c2nc(C)nc3ccccc23)cc1`, the Potency in test [1] was 3.9 nM (active).
With `COc1cc2ncnc(Nc3ccc(F)c(Cl)c3)c2cc1NC(=O)/C=C/CN1CCCCC1`, in test [1], the Potency was 6920 nM (active).
Regarding `CC(=O)O[C@H]1C(=O)[C@@]2(C)[C@H]([C@H](OC(=O)c3ccccc3)[C@]3(O)C[C@H](OC(=O)[C@H](O)[C@@H](NC(=O)c4ccccc4)c4ccccc4)C(C)=C1C3(C)C)[C@]1(OC(C)=O)CO[C@@H]1C[C@@H]2O`, the Potency in test [2] (parasite line A) is 355 nM (active); in test [2] (parasite line B), 251 nM (active).
In the case of `CC[C@]1(O)CC2CN(CCc3c([nH]c4ccccc34)[C@@](C(=O)OC)(c3cc4c(cc3OC)N(C)[C@H]3[C@@](O)(C(=O)OC)[C@H](OC(C)=O)[C@]5(CC)C=CCN6CC[C@]43[C@@H]65)C2)C1` (stereo partly drawn), the Potency in test [2] (parasite line A) is 2510 nM (active); in test [2] (parasite line B), 3980 nM (active).
